Experimental data from PubChem BioAssay (NCATS).
Inconclusive results are not listed. Activity calls are given as the source filed them. Unless noted, calls come from the whole dose curve; as a rule, active = well fitted cell-killing curve with a large enough effect; inconclusive = small, poorly fitted or top-dose-only effect, or effect the other way; inactive = no such curve, though single readings can be large or run the other way.

Assays:
[1] = Quantitative High-Throughput drug screen in 47 multiple myeloma cell lines against the NCATS MIPE library collection: OCIMY5_PLB cell viability assay (AID 1918988); note: nearly all actives have a fitted effect of over 65% in size
Method in brief: (§1)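 MIPE 4.0 approved/investigational drugs; 500 cells/well; 48 h 37 °C humidified 5% CO2; CTG luminescence readout; DMSO = 100%, media = 0% viability.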

[2] = Quantitative High-Throughput drug screen in 47 multiple myeloma cell lines against the NCATS MIPE library collection: OPM1_PLB cell viability assay (AID 1918989); note: nearly all actives have a fitted effect of over 40% in size
Method in brief: as §1

[3] = Quantitative High-Throughput drug screen in 47 multiple myeloma cell lines against the NCATS MIPE library collection: SKMM1_PLB cell viability assay (AID 1919863); conditions: SKMM1 myeloma viability, CellTiter-Glo ATP, 48 h; viability: stronger effect = lower value; note: nearly all actives have a fitted effect of over 35% in size
Method in brief: as §1

[4] = Quantitative High-Throughput drug screen in 47 multiple myeloma cell lines against the NCATS MIPE library collection: U266_ATCC cell viability assay (AID 1919864); note: nearly all actives have a fitted effect of over 35% in size;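 for viability (% of DMSO control): 0% = media-only wells without cells and 100% = DMSO-only wells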
Method in brief: as §1

[5] = Quantitative High-Throughput drug screen in 47 multiple myeloma cell lines against the NCATS MIPE library collection: UTMC2_PLB cell viability assay (AID 1919868); conditions: CellTiter-Glo ATP luminescence, 48 h; viability (% of DMSO control): at 45.8 µM (top of the series); note: nearly all actives have a fitted effect of over 55% in size;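 for viability (% of DMSO control): 100% = DMSO-only wells and 0% = media-only wells without cells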
Method in brief: as §1

[6] = Quantitative High-Throughput drug screen in 47 multiple myeloma cell lines against the NCATS MIPE library collection: PCM6_Riken cell viability assay (AID 1919870); note: nearly all actives have a fitted effect of over 30% in size
Method in brief: as §1

[7] = Quantitative High-Throughput drug screen in 47 multiple myeloma cell lines against the NCATS MIPE library collection: OPM2_DSMZ cell viability assay (AID 1919872); note: nearly all actives have a fitted effect of over 30% in size
Method in brief: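 Approved and investigational drugs from MIPE 4.0 were added by pin tool to 500 cells per well. After 48 hours at 37C, ATP-based CellTiter-Glo luminescence indicated remaining viability.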

[8] = Quantitative High-Throughput drug screen in 47 multiple myeloma cell lines against the NCATS MIPE library collection: KMS11_JCRBsus cell viability assay (AID 1919873); note: nearly all actives have a fitted effect of over 50% in size
Method in brief: as §1

[9] = Quantitative High-Throughput drug screen in 47 multiple myeloma cell lines against the NCATS MIPE library collection: KMS28BM_JCRB cell viability assay (AID 1919874); note: nearly all actives have a fitted effect of over 35% in size
Method in brief: as §1

[10] = qHTS drug screen for cell cycle checkpoint inhibitors in PARPi-resistant BRCA-mutant ovarian cancer cell lines. (AID 1963452; calls by dose curve); conditions: PEO1/OlaR viability, CellTiter-Glo luminescence, 96 h; for Z-AUC: stronger effect = lower value
Method in brief: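 PEO1, PEO4 and PEO1/OlaR ovarian cancer cells, 600 per well, exposed 96 h at 37C to a dilution series. Viability read by CellTiter-Glo luminescence, normalized to DMSO and empty wells; activity summarized as Z-AUC.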

[11] = Quantitative High-Throughput drug screen in 47 multiple myeloma cell lines against the NCATS MIPE library collection: XG1_PLB cell viability assay (AID 1919866); note: nearly all actives have a fitted effect of over 35% in size
Method in brief: as §1

[12] = Quantitative High-Throughput drug screen in 47 multiple myeloma cell lines against the NCATS MIPE library collection: VP6_DJ cell viability assay (AID 1919867); note: nearly all actives have a fitted effect of over 40% in size
Method in brief: as §1

[13] = Quantitative High-Throughput drug screen in 47 multiple myeloma cell lines against the NCATS MIPE library collection: XG6_PLB cell viability assay (AID 1919865); note: nearly all actives have a fitted effect of over 40% in size
Method in brief: as §1

[14] = Quantitative High-Throughput drug screen in 47 multiple myeloma cell lines against the NCATS MIPE library collection: PE2_PLB cell viability assay (AID 1919869); note: nearly all actives have a fitted effect of over 35% in size
Method in brief: as §1

[15] = Quantitative High-Throughput drug screen in 47 multiple myeloma cell lines against the NCATS MIPE library collection: RPMI8226_ATCC cell viability assay (AID 1919871); note: nearly all actives have a fitted effect of over 30% in size
Method in brief: as §1

[16] = qHTS for identification of novel therapeutic agents for treatment of microphthalmiaassociated transcription factor (MiT) renal cell carcinoma (RCC) (AID 1963991; calls by dose curve); conditions: CellTiter-Glo, 48 h; for z-score: stronger effect = lower value
Method in brief: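 Curves over 11 concentrations were fitted to CellTiter-Glo luminescence, scaled between empty wells (0%) and DMSO (100%) viability. Cells were UOK109, UOK124 and UOK145 TFE3-fusion RCC lines at 500/well, exposed 48 hours at 37 C.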

[17] = measured here: PEO1 parental Z-AUC
[18] = TFE3-RCC UOK109 viability, measured here: UOK109 Z-AUC
[19] = TFE3-RCC viability, measured here: UOK124 Z-AUC
[20] = TFE3-RCC viability, measured here: UOK145 Z-AUC
Potency is the fitted concentration of half-maximal effect.

CN[C@@H]1Cc2cccc3[nH]c(=O)n(c23)C1
active: Potency [1] 20900 nM
1.4: Z-AUC [10, 17]
1.34: Z-AUC ([10]; measured here: PEO4 Z-AUC)
inactive: Potency [2] | viability [3] 93.2% | Potency [4] | Potency [5] | Potency [6] | Potency [7] | Potency [8] | Potency [9] | Z-AUC [10] 1.45

CO[C@H]1CCC(O[C@H]2C[C@H]([C@]3(C)CC[C@]4(C[C@H](O)[C@@H](C)[C@@H]([C@@H](C)C=C(C)C(=O)[C@H](C)C[C@H](C)C(=O)O)O4)O3)O[C@]3(O[C@@H]([C@H]4O[C@@](O)(CO)[C@H](C)C[C@H]4C)C[C@H]3C)[C@H]2C)O[C@H]1C (some centres undefined)
active: Potency [1] 132 nM | Potency [2] 418 nM | Potency [3] 1180 nM | Potency [4] 296 nM | Potency [11] 1180 nM | Potency [12] 1050 nM | Potency [5] 469 nM | Potency [7] 296 nM | Potency [8] 935 nM | Potency [9] 332 nM

O=C(Oc1ccc([N+](=O)[O-])cc1)N1CCN(Cc2cccc(Oc3ccccc3)c2)CC1
1.12: Z-AUC [10, 17]
1.4: Z-AUC ([10]; measured here: PEO4 Z-AUC)
active: Potency [4] 14800 nM | Potency [13] 23500 nM
inactive: Potency [1] | Potency [2] | viability [3] 117% | Potency [14] | Potency [15] | Potency [7] | Z-AUC [10] 1.13

CC(=O)O[C@@]12CO[C@H]1C[C@H](O)[C@@]1(C)C(=O)[C@H](O)C3=C(C)[C@@H](O)C[C@@](O)([C@@H](OC(=O)c4ccccc4)[C@@H]21)C3(C)C
inactive: Potency [4]
active: Potency [1] 1480 nM | Potency [2] 1320 nM | Potency [3] 4180 nM | Potency [12] 935 nM | Potency [7] 9350 nM | Potency [8] 2350 nM

Cc1c(C(=O)c2cccc3ccccc23)c2cccc3c2n1[C@H](CN1CCOCC1)CO3
active: Potency [1] 23500 nM | Potency [2] 23500 nM | Potency [3] 23500 nM | Potency [4] 18700 nM | Potency [15] 23500 nM | Potency [7] 23500 nM | Potency [8] 23500 nM | Potency [9] 23500 nM
inactive: Potency [11] | Potency [12] | Potency [6]

CC[C@@]1(O)C(=O)OCc2c1cc1n(c2=O)Cc2cc3ccccc3nc2-1
-3.18: z-score [16, 20]
active: Potency [1] 166 nM | Potency [2] 833 nM | Potency [3] 235 nM | Potency [4] 332 nM | Potency [13] 14.8 nM | Potency [12] 166 nM | Potency [5] 16.6 nM | Potency [14] 209 nM | Potency [15] 743 nM | Potency [7] 743 nM | Potency [8] 418 nM | Potency [9] 105 nM | Potency [10] 38.9 nM | Potency ([16]; TFE3-RCC UOK109 viability) 590 nM
-1.89: z-score [16, 18]
-3.04: z-score [16, 19]
-2.44: Z-AUC [10, 17]
-1.71: Z-AUC ([10]; measured here: PEO4 Z-AUC)

O=S(=O)(CC1CS1)c1ccc(Oc2ccccc2)cc1 (centres undefined)
active: Potency [1] 20900 nM | Potency [2] 18700 nM | Potency [3] 20900 nM | Potency [4] 14800 nM | Potency [13] 13200 nM | Potency [14] 16600 nM | Potency [8] 26400 nM
1.74: Z-AUC ([10]; measured here: PEO4 Z-AUC)
inactive: Z-AUC [10] 1.02
1.86: Z-AUC [10, 17]

N#C[C@H](O[C@@H]1O[C@H](CO[C@@H]2O[C@H](CO)[C@H](O)[C@H](O)[C@H]2O)[C@H](O)[C@H](O)[C@H]1O)c1ccccc1
active: Potency [1] 20900 nM | Potency [2] 26400 nM | Potency [3] 20900 nM | Potency [4] 23500 nM | Potency [11] 23500 nM | Potency [12] 18700 nM | Potency [14] 18700 nM | Potency [8] 7430 nM | Potency [9] 18700 nM

C[C@@]12OC(=O)[C@]1([C@@H](O)[C@@H]1C=CCCC1)NC(=O)[C@H]2CCCl
active: Potency [1] 4.7 nM | Potency [2] 1 nM | Potency [3] 105 nM | Potency [4] 13.2 nM | Potency [12] 1 nM | Potency [5] 23.5 nM | Potency [6] 10.5 nM | Potency [7] 37.2 nM | Potency [8] 6.6 nM | Potency [9] 9.3 nM

C=CCON=C(C[C@H]1O[C@@H]2O[C@]3(C)CC[C@@H]4[C@H](C)CC[C@@H]([C@H]1C)[C@@]24OO3)[C@H]1O[C@@H]2O[C@]3(C)CC[C@H]4[C@H](C)CC[C@@H]([C@@H]1C)[C@@]24OO3
active: Potency [1] 187 nM | Potency [2] 526 nM | Potency [3] 264 nM | Potency [4] 332 nM | Potency [12] 166 nM | Potency [5] 372 nM | Potency [14] 469 nM | Potency [6] 526 nM | Potency [15] 235 nM | Potency [8] 187 nM | Potency [9] 332 nM

CCCCCC[C@H]1C(=O)O[C@H](C)[C@H](NC(=O)c2cccc(NC=O)c2O)C(=O)O[C@@H](C)[C@@H]1OC(=O)CC(C)C
active: Potency [1] 66.2 nM | Potency [2] 148 nM | Potency [3] 5260 nM | Potency [4] 372 nM | Potency [13] 105 nM | Potency [12] 46.9 nM | Potency [5] 52.6 nM | Potency [14] 209 nM | Potency [6] 52.6 nM | Potency [15] 1050 nM | Potency [8] 74.3 nM | Potency [9] 209 nM
inactive: Z-AUC [10] -1.4
-1.72: Z-AUC ([10]; measured here: PEO4 Z-AUC)
-1.96: Z-AUC [10, 17]

CC1=C(O)C(=O)C=C2C1=CC=C1[C@@]2(C)CC[C@@]2(C)[C@@H]3C[C@](C)(C(=O)O)CC[C@]3(C)CC[C@]12C
active: Potency [1] 296 nM | Potency [2] 743 nM | Potency [3] 1050 nM | Potency [4] 743 nM | Potency [12] 935 nM | Potency [5] 1480 nM | Potency [6] 743 nM | Potency [7] 833 nM | Potency [8] 935 nM | Potency [9] 833 nM | Potency ([16]; TFE3-RCC UOK109 viability) 2640 nM
inactive: Z-AUC [10] -0.53
-1.07: z-score [16, 20]
-0.972: Z-AUC ([10]; measured here: PEO4 Z-AUC)
-1.16: z-score [16, 19]
-1.33: Z-AUC [10, 17]
-1.17: z-score [16, 18]

Cc1ccccc1-n1c(Cn2ncc3c(N)ncnc32)nc2cccc(C)c2c1=O
-0.742: Z-AUC ([10]; measured here: PEO4 Z-AUC)
-1.02: z-score [16, 20]
-0.62: Z-AUC [10, 17]
inactive: Potency [4] | Z-AUC [10] -0.794
-1.3: z-score [16, 18]
active: Potency [1] 4180 nM | Potency [2] 148 nM | Potency [3] 5260 nM | Potency [12] 166 nM | Potency [5] 74.3 nM | Potency [6] 296 nM | Potency [15] 8330 nM | Potency [7] 8330 nM | Potency [8] 1050 nM | Potency ([16]; TFE3-RCC UOK109 viability) 52.6 nM
-1.03: z-score [16, 19]
